Results on 44 molecules are retold here after article PMC4336329 (PLoS ONE, 2015).

Structures are written as SMILES. Out of some 310,000 compounds screened, about 14,000 (4.5%) showed an effect of 50% or more. The effect is printed as a negative number. The sample as a whole holds a higher share of strong results than the screen did.
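Further: peak tail current of the secondary pulse compared with the same well before compound.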

The assay deals with human ether-à-go-go-related gene (hERG) potassium channel (human, UniProt Q12809). Description: primary screen, population patch clamp on CHO cells stably expressing hERG; higher = less effect of the substance.
Chain of human ether-à-go-go-related gene (hERG) potassium channel (Q12809 whole entry, looked up): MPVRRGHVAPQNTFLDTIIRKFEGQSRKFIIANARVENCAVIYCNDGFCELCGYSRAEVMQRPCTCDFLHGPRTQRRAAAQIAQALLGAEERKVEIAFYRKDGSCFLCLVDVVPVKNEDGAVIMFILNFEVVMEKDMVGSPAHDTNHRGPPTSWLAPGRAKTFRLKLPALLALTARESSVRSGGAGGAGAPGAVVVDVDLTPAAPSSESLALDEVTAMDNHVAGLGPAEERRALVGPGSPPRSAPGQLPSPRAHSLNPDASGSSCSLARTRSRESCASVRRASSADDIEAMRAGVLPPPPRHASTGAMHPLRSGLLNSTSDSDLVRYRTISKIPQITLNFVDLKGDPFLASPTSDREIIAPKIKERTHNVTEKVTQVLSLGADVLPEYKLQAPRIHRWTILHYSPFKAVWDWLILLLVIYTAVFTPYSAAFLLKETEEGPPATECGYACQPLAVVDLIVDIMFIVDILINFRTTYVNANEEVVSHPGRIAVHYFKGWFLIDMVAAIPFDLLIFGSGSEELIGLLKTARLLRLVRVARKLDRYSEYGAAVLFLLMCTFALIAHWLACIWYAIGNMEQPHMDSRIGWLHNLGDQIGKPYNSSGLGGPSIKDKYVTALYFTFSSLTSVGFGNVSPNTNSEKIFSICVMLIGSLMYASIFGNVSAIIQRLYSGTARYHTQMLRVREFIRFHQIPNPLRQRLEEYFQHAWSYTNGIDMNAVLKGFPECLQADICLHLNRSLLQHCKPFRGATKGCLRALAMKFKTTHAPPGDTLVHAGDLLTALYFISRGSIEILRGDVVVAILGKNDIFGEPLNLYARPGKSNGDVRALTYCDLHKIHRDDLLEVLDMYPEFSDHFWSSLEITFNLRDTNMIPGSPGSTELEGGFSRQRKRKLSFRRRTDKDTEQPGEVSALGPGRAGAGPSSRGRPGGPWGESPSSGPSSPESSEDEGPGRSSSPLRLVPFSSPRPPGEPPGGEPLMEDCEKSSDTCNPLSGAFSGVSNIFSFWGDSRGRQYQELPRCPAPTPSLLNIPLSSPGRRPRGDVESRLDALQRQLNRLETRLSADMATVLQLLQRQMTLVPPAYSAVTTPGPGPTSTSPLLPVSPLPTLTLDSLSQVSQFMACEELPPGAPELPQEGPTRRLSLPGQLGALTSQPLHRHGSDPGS
On to `O=[N+]([O-])c1ccc(NC2CCN(Cc3ccccc3)CC2)c2ccncc12`, for which the “hERG current change (%, negative = inhibition) at 10uM” value was found to be 6.01%.
Take `COc1ccc(C(=O)N/N=C\C(C)=C\c2ccccc2)cc1OC`: the “hERG current change (%, negative = inhibition) at 10uM” value is -61.4%.
With `COc1ccc(OCC(=O)Nc2ccccc2Cl)cc1` the figure was 13.7%; with `COc1ccc(N2CCN(C(=O)CCc3nc(-c4ccc(C)cc4)no3)CC2)cc1`, -14.1%; with `O=C(COc1ccc(-n2cnnn2)cc1)NCCc1ccc(F)cc1`, -51.5%.
With `CCN(CC(=O)Nc1c(F)cccc1F)C(=O)CN1C(=O)NC2(CCCC2)C1=O` the figure was 22.5%.
With `COc1ccc(Nc2nc(N)nc(CN3CCC(C)CC3)n2)cc1` the figure was -75.4%; with `Cc1ccccc1N(CC(=O)NCC1CCCO1)C(=O)C1(C)CC(=O)N=C2C=CC=CN21` (centres unmarked), -1.4%; with `COc1ccccc1C(=O)N(C1=NC(C)CS1)c1ccc(Cl)cc1` (centres unmarked), 7.94%.
In the case of `O=C(c1ccc(-c2ccc([N+](=O)[O-])cc2)o1)N1CCN(S(=O)(=O)c2cccs2)CC1`, the “hERG current change (%, negative = inhibition) at 10uM” value is listed as -27.3%.
`Cc1cccc(NC(=S)Nc2c(C)n(C)n(-c3ccccc3)c2=O)c1C`: the “hERG current change (%, negative = inhibition) at 10uM” value was -2.23%.
In the case of `Cc1ccc2nc(N/N=C\c3ccc([N+](=O)[O-])o3)nc(-c3ccccc3)c2c1`, the “hERG current change (%, negative = inhibition) at 10uM” value is -72.6%.
Next, `O=C(N/N=C/c1cn(-c2ccccc2)nc1-c1cccs1)c1ccncc1`: -10.2%; `CSc1ccccc1NC(=O)COc1ccc(Cl)cc1Cl`: -0.82%.
With `CCNc1nc(Oc2ccc(=O)[nH]n2)nc(SC)n1` the figure was 8.57%; with `CCOCC(=O)Nc1c(C(=O)OCC)oc2ccccc12`, -11.1%; with `CC(C)CNC(=S)NC(=O)c1ccc(F)cc1`, 5.45%.
Regarding `O=c1ccc(-c2ccc(S(=O)(=O)N3CCN(c4cccc(Cl)c4)CC3)o2)n[nH]1`, the “hERG current change (%, negative = inhibition) at 10uM” value is recorded as 10%.
With `COc1ccc(NC(=O)Nc2nnc(N3CCC(C)CC3)s2)cc1OC`, the “hERG current change (%, negative = inhibition) at 10uM” value is listed as -0.885%.
For the molecule `COc1cc2ncc(S(=O)(=O)c3ccccc3)c(N3CCCC(C)C3)c2cc1OC` (centres unmarked), the “hERG current change (%, negative = inhibition) at 10uM” value was -7.67%.
Next, `COc1ccc2nc(N3CCOCC3)cc(C)c2c1`: -0.452%.
For the molecule `O=C(c1cc(COc2c(F)cccc2F)on1)N1CCN(C2CCCCC2)C(=O)C1`, the “hERG current change (%, negative = inhibition) at 10uM” value was -17.5%.
For `CCN1CCCC1CN(Cc1cc2cc(OC)ccc2[nH]c1=O)C(=O)NCc1ccccc1` (centres unmarked), the “hERG current change (%, negative = inhibition) at 10uM” value is given as -46.4%.
In the case of `COc1cccc(CN2CCN(C(=O)CC(C)C)CC2)c1`, the “hERG current change (%, negative = inhibition) at 10uM” value was -13.1%.
As to `C=C(C)C(=O)Nc1ccc2c(c1)OCCOCCOCCO2`, the “hERG current change (%, negative = inhibition) at 10uM” value is -26.4%.
Next, `COCCN(Cc1nc(-c2ccc(-c3ccccc3)cc2)oc1C)C(C)C`: -71.4%; `O=C(c1ccc(Oc2cc(Cl)cc(Cl)c2)o1)N1CCCCC1`: -7.03%; `O=C(CN(C(=O)CCC(=O)Nc1ccccn1)c1ccc2c(c1)OCCO2)NCCc1ccccc1`: 2.29%.
Next, `CCCn1c(N2CCN(C(=O)NCc3ccccc3)CC2)nc2ccccc21`: -67.9%; `Cc1ccn2cc(CCNS(=O)(=O)c3ccc([N+](=O)[O-])cc3)nc2c1`: -69.7%.
With `CC(C)Cn1c(N)c(C(=O)COC(=O)c2c(F)cccc2F)c(=O)n(C)c1=O` the figure was -16.7%; with `Cc1ccc(S(=O)(=O)N(C)c2ccc(OCC(=O)Nc3nc(-c4ccccc4)cs3)cc2)cc1`, 14.3%.
As to `CCn1c(N2CCN(CC(=O)c3c(C)n(C)c4ccc(OC)cc34)CC2)nc2c1c(=O)[nH]c(=O)n2C`, the “hERG current change (%, negative = inhibition) at 10uM” value is 3.19%.
With `CSc1nc2c(c(=O)[nH]1)C(c1ccccc1Cl)CC(=O)N2` (centres unmarked) the figure was 12.8%; with `C#CC(C)(C)NC(=O)c1ccccc1OC`, 1.69%; with `COc1ccc(-c2c(C#N)c(C)nc3c2C(=O)c2ccccc2-3)cc1`, -3.8%.
With `O=C(CN1CCN(Cc2ccc(F)cc2Cl)CC1)NCc1ccccc1`, the “hERG current change (%, negative = inhibition) at 10uM” value was -23.2%.
Next, `O=C(CN1CCN(C(=O)c2ccco2)CC1)NCc1ccc(Cl)cc1`: -64.4%; `S=C(c1c[nH]c2ccccc12)N1CCCC1`: 9.74%; `O=C(CSc1nccc(=O)[nH]1)Nc1ccc2c(c1)OCCO2`: 51.6%.
With `CCN(CC)CCN(C(=O)c1ccc2c(c1)CCCC2)c1nc2c(C)cccc2s1.Cl` the figure was -30.2%; with `O=C1OCCC1Sc1nc2ccccc2c(=O)n1Cc1ccccc1` (centres unmarked), -82.4%; with `CN(C)c1ccc(/C=N/NC(=O)c2ccc(Cn3cc(Br)cn3)o2)cc1`, -46.1%.
Next, `Cn1cc(C(=O)c2cccc(Cl)c2Cl)cc1C(=O)O`: 10.2%.
